From PubChem BioAssay
sEH inh = inhibitors of human soluble epoxide hydrolase; inhibition, % at 2 µM; AID 707; 91,000 tested, 0.34% active; recombinant human sEH enzymatic activity assay; in the data active = inhibition above about 80%
Target sequence (P34913 whole entry, looked up): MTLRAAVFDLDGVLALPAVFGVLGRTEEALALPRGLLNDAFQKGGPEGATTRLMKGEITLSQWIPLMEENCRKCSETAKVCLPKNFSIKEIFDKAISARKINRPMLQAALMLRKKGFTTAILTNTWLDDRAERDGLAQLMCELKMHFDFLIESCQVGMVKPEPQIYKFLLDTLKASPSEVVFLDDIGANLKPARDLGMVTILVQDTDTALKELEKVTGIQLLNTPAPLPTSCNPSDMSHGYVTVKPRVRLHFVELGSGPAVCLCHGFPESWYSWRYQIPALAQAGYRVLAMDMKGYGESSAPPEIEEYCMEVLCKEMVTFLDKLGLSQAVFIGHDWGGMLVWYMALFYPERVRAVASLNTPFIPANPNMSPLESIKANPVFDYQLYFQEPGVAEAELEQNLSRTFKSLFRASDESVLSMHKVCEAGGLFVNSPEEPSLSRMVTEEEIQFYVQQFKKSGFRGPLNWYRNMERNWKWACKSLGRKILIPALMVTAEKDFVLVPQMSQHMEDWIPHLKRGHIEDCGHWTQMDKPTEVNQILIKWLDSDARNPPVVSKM
PostGolgi ctrl = growth of the yeast control strain, post-Golgi counter-screen | efflux-deficient yeast background strain, growth absorbance A615, 16 h | inhibition, % at 10 µM | 98,000 tested, 5% active | AID 738
PostGolgi yeast = growth inhibition of a yeast mutant, post-Golgi transport screen; post-Golgi transport phenotypic cell assay; inhibition, % at 10 µM; 98,000 tested, 0.9% active; AID 739;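 also: yeast cells grown in 1536-well plates; yeast grown about 18 h at 30C before absorbance read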
sEH activator = activators of human soluble epoxide hydrolase; P34913; purified human sEH enzymatic activity, activator screen; activation, % at 2 µM; 91,000 tested, 0.04% active; in the data active = activation above about 37%
Cav3 T inh = human Cav3.2 channel inhibition, primary screen | 100,000 tested, 4% active | O95180 | B-score at 10 µM | AID 449739 | Cav3.2-expressing cells, Fluo-4 calcium fluorescence FDSS; active compounds read low;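 active = single-dose well whose peak fluorescence ratio is a statistical outlier from its plate by either plate-standardised score or position-corrected B-score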
Hits are given with their value; – = inactive; · = no result given. Compounds with a hit are over-represented: about 7.8% of the library has one in this group of screens. Rule as the data show it, unless noted: active = inhibition above about 30%; inactive = the rest.

SMILES | sEH inh | PostGolgi ctrl | PostGolgi yeast | sEH activator | Cav3 T inh
O=C(NC1CC2CCCC(C1)N2C(=O)Nc1ccc(Cl)c(C(F)(F)F)c1)C1CC1 (stereo not given) | – | – | – | – | -5.7
Nc1nc(CN2CCN(c3cccc(Cl)c3)CC2)nc(N2CCCc3ccccc32)n1 | – | 42 | – | – | –
CCOCCCNC(=O)c1cn(C)c2ccc(S(=O)(=O)N(C)C3CCCCC3)cc2c1=O | – | – | – | – | ·
CCN(CC)S(=O)(=O)c1ccc2c(c1)nc(CCC(=O)Nc1ccccc1Cc1ccccc1)n2CC | – | – | – | – | -4.42
O=S(=O)(NCCSc1ccc(Cl)cc1)c1ccc2c(c1)OCCO2 | – | 31 | – | – | -8.7
CCCCS(=O)(=O)Nc1ccc(Cc2ccncc2)cc1 | – | – | – | – | –
Cc1nc2ccccn2c1/C(O)=C1\C(=O)C(=O)N(CCCN(C)C)C1c1ccc(F)cc1 (stereo not given) | – | · | · | – | ·
COc1cc(OC)c(NC(=O)CS(=O)(=O)Cc2nc(-c3ccc(C)cc3)oc2C)cc1Cl | – | – | – | – | -4.86
O=C1c2[nH]nc(-c3ccccc3O)c2C(c2cccc(O)c2)N1Cc1ccco1 (stereo not given) | – | – | – | – | -5
CCOc1ccc(N2C(=O)C(c3ccccc3)=C(c3nc4ccccc4s3)C2NC(C)=O)cc1 (stereo not given) | – | – | – | – | –
Cc1cc(C)n(CC(O)Cn2c3ccc(Br)cc3c3cc(Br)ccc32)c(=O)n1 (stereo not given) | – | 103 | 99 | – | –
Cc1cc(Cl)ccc1Oc1cccc(C(=O)/C(C#N)=C/N(C)C)c1 | – | 65 | – | – | –
CCCc1cc(SCC(=O)Nc2c(C)n(C)n(-c3ccccc3)c2=O)n2c(nc3ccccc32)c1C#N | – | – | – | – | –
Cc1ccc(N2CCN(/N=C/c3sccc3C)CC2)cc1 | – | – | – | – | –
CCOC(=O)c1nnn(CC(=O)N2N=C(c3cccc4ccccc34)CC2c2ccccc2)c1C(=O)OCC (stereo not given) | – | · | · | – | -5.5
COc1cc(NS(=O)(=O)c2ccc(Br)s2)cc(OC)c1 | – | – | – | – | -5.8
CC(O)CNc1nc2ccccc2n1-c1ncnc2sc3c(c12)CCC3 (stereo not given) | – | – | – | – | -6.4
O=C1CC(SCc2nc3ccccc3[nH]2)C(=O)N1c1ccc(Cl)cc1 (stereo not given) | – | – | – | – | -4.9
Cc1cc(-c2cc(C(=O)NCc3ccccc3)on2)nc(NCC2CC2)n1 | · | · | · | · | –
Cc1ccc(N/C=C(/C#N)c2ccsc2)cc1C | – | 39 | – | – | –
CCn1c(=O)[nH]c2cc(C(=O)N3CCN(c4ccccc4)CC3)ccc2c1=O | – | – | 36.5 | – | –
O=C(N/N=C/c1ccco1)c1cc(-c2cccc3ccccc23)n[nH]1 | – | – | – | – | -6.2
COC1(c2cc(-c3ccccc3)nc(N)n2)CCCCC1 | – | – | – | – | –
Oc1c(C(Nc2nc3ccccc3s2)c2ccco2)ccc2cccnc12 (stereo not given) | – | – | – | – | –
COc1ccccc1NC(=O)N(Cc1ccco1)Cc1cc2c(C)ccc(C)c2[nH]c1=O | – | · | · | – | -6.03
SMILES | sEH inh | PostGolgi ctrl | PostGolgi yeast | sEH activator | Cav3 T inh
CCc1oc(C(=O)O)cc1COC | · | 32.8 | – | · | –
CCc1ccc2[nH]c(=O)c(CN(Cc3ccccc3OC)C(=O)Nc3ccccc3OC)cc2c1 | – | 45.1 | – | – | -5.23
Cc1cccc(OCc2nnc(SCC(=O)N(C(C)C)C(C)C)n2Cc2ccco2)c1C | – | – | – | – | -6.6
O=C(CSc1nc2ccccc2c(=O)n1-c1ccc(F)cc1)NCc1ccco1 | – | – | – | – | –
CCOC(=O)C1CCCN(C(=O)Cn2nc(CC)n3c(cc4sccc43)c2=O)C1 (stereo not given) | · | 53 | – | · | –
Cc1ccc(S(=O)(=O)N2CCc3ccccc3C2CN2C(=O)c3ccccc3C2=O)cc1 (stereo not given) | – | – | – | – | –
CCCC1=C(C(=O)OCC)C(c2ccc(NC(C)=O)cc2)NC(=O)N1 (stereo not given) | – | – | – | – | –
Cc1ccc(S(=O)(=O)c2c(C)cc(C)nc2Oc2cccc(C(F)(F)F)c2)cc1 | – | – | – | – | -6.3
O=C(Cn1cnc2c(nnn2Cc2ccc(F)cc2)c1=O)NCc1ccco1 | – | – | – | – | -4.2
O=C(N[C@@H](c1ccccc1)[C@H](O)c1ccccc1)[C@@H]1CCCN1C(=O)OCc1ccccc1 | · | · | · | · | –
Cn1c(COc2ccc3ccccc3c2)nnc1SCC(=O)OC1CCCCC1 | – | · | · | – | –
Cc1ccc(NC(=S)NNC(=O)C2CC2c2ccc(C)cc2)cc1 (stereo not given) | – | · | · | – | -6.66
O=C(C1COc2ccccc2O1)N1CCN(c2ccccc2)CC1 (stereo not given) | · | – | – | · | –
C[C@H]1CCC[C@@]2(O[C@H](CCO)C[C@H](O)[C@H]2O)O1 | · | · | · | · | –
COc1ccc2nc(SCC(=O)N3CCN(c4ccccc4F)CC3)c(C#N)cc2c1 | – | · | · | – | ·
CN(C)C(=O)c1cc(Cl)ccc1Sc1cc(Cl)ccc1Cl | – | 56 | – | – | ·
CCCCN(C)C(=O)C1CCN(Cc2ccc(OCc3ccccc3)cc2)CC1 | – | · | · | – | -3.6
O=C1Nc2ccccc2C12OCC(COc1ccc(Cl)cc1)O2 (stereo not given) | – | – | – | – | -5.4
CCOC(=O)c1sc(NC(=O)Nc2ccc(Cl)cc2)cc1C | 92 | 62 | – | – | –
O=C1Nc2ccccc2C1=Nc1ccc(-c2nnc3n2CCCCC3)cc1 | · | – | – | · | –
O=C(CSc1nnc(-c2ccccc2)c(-c2ccccc2)n1)N1CCc2ccccc21 | – | – | – | – | -4.53
CCC(C)NS(=O)(=O)c1ccc(OCC(=O)N2CCC(C)CC2)cc1 (stereo not given) | – | · | · | – | –
CCn1c(COc2ccccc2C)nnc1SCC(=O)CC(=O)Nc1ccccc1OC | – | – | – | – | -4.93
COc1cccc(C(=O)OCC(=O)Nc2ccccc2N2CCOCC2)c1 | – | 38.5 | – | – | –
C=CCOC(=O)C1=C(C)Nc2nnnn2C1c1cccs1 (stereo not given) | – | – | – | – | –
SMILES | sEH inh | PostGolgi ctrl | PostGolgi yeast | sEH activator | Cav3 T inh
COc1ccc(C(=O)NCc2ccc3c(c2)cc(C)n3C)cc1 | · | · | · | · | –
Cc1c(Cl)c([N+](=O)[O-])nn1Cc1ccc(C(=O)N/N=C\c2cccc(Br)c2)o1 | 95.6 | – | 66.9 | – | -6.44
COc1cc(O)oc1C=Nc1ccc(C(F)(F)F)cc1 | – | – | – | – | –
NC(=S)N/N=C/c1ccc(-c2cc(Cl)ccc2Cl)o1 | – | 93.5 | – | – | –
Cc1cccnc1Nc1nc(-c2ccc(O)cc2O)cs1 | · | 59 | – | · | –
CCN(CC(=O)Nc1c(C(=O)OC)[nH]c2ccc(Cl)cc12)c1ccc2c(c1)OCO2 | – | 57 | – | – | –
Cn1cccc1C(=O)Nc1nc(-c2ccccn2)cs1 | – | – | – | – | ·
CCCCCc1ccc(CC(=O)Nn2c(C)nc3ccccc3c2=O)cc1 | – | 41 | – | – | –
Cc1ccc(CNC(=O)CCS(=O)(=O)c2cc(Br)cc3c2N(C(=O)C2CC2)CC3)o1 | · | – | – | · | –
O=C(NCc1ccco1)c1cccc(NC(=O)c2ccccc2)c1 | – | – | – | – | –
